According to PubChem BioAssay (NCI):
The panel holds about 79,000 compounds, 15% with a hit somewhere; the sample as a whole holds those more often. Activity calls are given as the source filed them. Cut-off read from the data, not from the text of the source: active = growth inhibition above about 70%; inactive = the rest.

What was measured:
[1] = NCI Yeast Anticancer Drug Screen. Data for the rad52 strain (AID 147);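 note: 0% = growth of vehicle-treated control cultures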; settings: S. cerevisiae rad52 mutant growth inhibition, hits give high values
Procedure, shortened: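 Inhibition of yeast growth, referenced to vehicle controls, was the measured output for a strain with defective DNA damage repair.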

[2] = NCI Yeast Anticancer Drug Screen. Data for the rad50EPP+ strain (AID 151);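 note: 0% = growth of vehicle-treated control cultures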; settings: S. cerevisiae rad50 mutant strain, hits give high values
Procedure, shortened: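 Genetically defined yeast (rad50EPP+, DNA damage repair alteration) is grown with compound, and inhibition of growth is expressed relative to vehicle-treated controls.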

[3] = NCI Yeast Anticancer Drug Screen. Data for the rad50 strain (AID 155);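 note: 0% = growth of vehicle-only cultures of the same strain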; settings: S. cerevisiae rad50 strain growth inhibition, hits give high values
Procedure, shortened: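 DNA repair mutant yeast, compound exposure, growth read-out; inhibition is taken relative to vehicle.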

[4] = NCI Yeast Anticancer Drug Screen. Data for the mec2-1 strain (AID 157); settings: S. cerevisiae mec2-1 strain, hits give high values
Procedure, shortened: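 Each compound was tested on mec2-1 yeast, a strain altered in DNA damage repair or cell cycle control. Growth inhibition is reported relative to vehicle.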

[5] = NCI Yeast Anticancer Drug Screen. Data for the rad14 strain (AID 159);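 note: 0% = growth of vehicle-treated control cultures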; settings: S. cerevisiae rad14 strain growth inhibition, hits give high values
Procedure, shortened: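 DNA repair-defective yeast, compound-exposed; % growth inhibition derived by comparison with vehicle-treated controls.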

[6] = NCI Yeast Anticancer Drug Screen. Data for the sgs1 mgt1 strain (AID 161);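 note: 0% = growth of cultures given vehicle only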; settings: S. cerevisiae sgs1 mgt1 strain, hits give high values
Procedure, shortened: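 Genetically altered yeast, compound exposure, growth inhibition relative to vehicle.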

[7] = NCI Yeast Anticancer Drug Screen. Data for the CLN2oe strain (AID 163);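 note: 0% = growth of vehicle-only control cultures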; settings: S. cerevisiae CLN2oe strain, hits give high values
Procedure, shortened: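 First, the altered yeast strain was treated with each compound; second, its growth was measured; finally, inhibition was derived by comparison with vehicle controls.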

[8] = NCI Yeast Anticancer Drug Screen. Data for the cln2 rad14 strain (AID 165);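 note: 0% = growth equal to vehicle treated cultures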; settings: S. cerevisiae cln2 rad14 strain, hits give high values
Procedure, shortened: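 Test compounds were added to cln2 rad14 yeast cultures; inhibition of growth was then determined by comparison with vehicle treatment.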

[9] = NCI Yeast Anticancer Drug Screen. Data for the bub3 strain (AID 167); settings: S. cerevisiae bub3 mutant strain, hits give high values
Procedure, shortened: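 In this screen, a yeast mutant lacking normal mitotic checkpoint function is challenged with compound. Relative growth versus vehicle gives the inhibition value.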

[10] = NCI Yeast Anticancer Drug Screen. Data for the wt2 strain (AID 169);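 note: 0% = growth of vehicle-treated yeast cultures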; settings: S. cerevisiae wt2 strain growth inhibition, hits give high values
Procedure, shortened: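 The panel's yeast strains carry defined changes in DNA repair or cell cycle genes. Each strain is grown with compound, and growth loss is scored relative to vehicle.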

[11] = NCI Yeast Anticancer Drug Screen. Data for the mlh1 strain (AID 171);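 note: 0% = growth of vehicle-treated control cultures of the same strain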; settings: S. cerevisiae mlh1 strain growth inhibition, hits give high values
Procedure, shortened: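 Inhibition values reflect reduced yeast growth in the presence of compound, referenced to vehicle controls, using a strain chosen for its alteration in DNA repair or cell cycle control.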

[12] = NCI Yeast Anticancer Drug Screen. Data for the sgs1 strain (AID 173);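 note: 0% = growth of vehicle-only control cultures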; settings: S. cerevisiae sgs1 mutant, hits give high values
Procedure, shortened: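 Vehicle-treated cultures served as reference for growth inhibition of a yeast strain altered in DNA damage repair or cell cycle control after compound exposure.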

[13] = NCI Yeast Anticancer Drug Screen. Data for the mlh1 rad18 strain (AID 175); settings: S. cerevisiae mlh1 rad18 strain growth inhibition, hits give high values
Procedure, shortened: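 Inhibition values reflect reduced growth of mutant yeast versus vehicle-treated controls following compound exposure; the mutations affect DNA damage repair.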

[14] = NCI Yeast Anticancer Drug Screen. Data for the rad18 strain (AID 177); settings: S. cerevisiae rad18 mutant growth inhibition, hits give high values
Procedure, shortened: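 Steps: expose repair-mutant yeast to compound; measure growth; express as inhibition relative to vehicle control.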

[15] = NCI Yeast Anticancer Drug Screen. Data for the wt1 strain (AID 149);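 note: 0% = growth of vehicle-treated wt1 cultures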; settings: S. cerevisiae wt1 strain (SPY 50644) growth inhibition, hits give high values
Procedure, shortened: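 wt1 strain grown with compound or vehicle; inhibition taken from the growth difference.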

[16] = NCI Yeast Anticancer Drug Screen. Data for the mgt1 strain (AID 153); settings: S. cerevisiae mgt1 mutant growth inhibition, hits give high values
Procedure, shortened: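 In the mgt1 strain, test compounds were added and growth inhibition was determined relative to vehicle-treated controls.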

[17] = at 5.0 µM (retest, dose inferred, filed as 0.5)
[18] = at 50.0 µM (retest, dose inferred, filed as 5.0)

Measured: growth inhibition

Cc1ccc(SSc2ccc(C)cc2[N+](=O)[O-])c([N+](=O)[O-])c1
inactive: [1]; at 1.2 µM 5% | [1]; at 3.7 µM 19% | [1]; at 11.0 µM 38% | [2]; at 1.2 µM 7% | [2]; at 3.7 µM 16% | [2]; at 11.0 µM 48% | [3]; at 1.2 µM 8% | [3]; at 3.7 µM 15% | [3]; [17] 54% | [3]; at 11.0 µM 33% | [3]; at 33.0 µM 68% | [3]; at 50.0 µM 69.5% | [4]; at 1.2 µM -5% | [4]; at 3.7 µM 2% | [4]; [17] 57% | [4]; at 11.0 µM 26% | [4]; at 33.0 µM 66% | [5]; at 1.2 µM -6% | [5]; at 3.7 µM -10% | [5]; at 11.0 µM 10% | [6]; [17] -8% | [7]; at 1.2 µM -11% | [7]; at 3.7 µM 0% | [7]; at 11.0 µM -9% | [7]; at 33.0 µM -5% | [8]; [17] 37% | [9]; at 1.2 µM -3% | [9]; at 3.7 µM -3% | [9]; [17] 26% | [9]; at 11.0 µM 2% | [10]; at 1.2 µM -15% | [10]; at 3.7 µM -6% | [10]; at 11.0 µM 21% | [11]; at 1.2 µM -14% | [11]; at 3.7 µM -8% | [11]; at 11.0 µM -1% | [11]; at 33.0 µM 66% | [12]; at 1.2 µM 0% | [12]; at 3.7 µM 14% | [12]; at 11.0 µM 46% | [13]; [17] 35% | [13]; at 50.0 µM 44.7% | [14]; at 1.2 µM -18% | [14]; at 3.7 µM -14% | [14]; at 11.0 µM 19% | [14]; at 33.0 µM 53%
active: [1]; at 33.0 µM 77% | [1]; at 100.0 µM 86% | [2]; at 33.0 µM 90% | [2]; at 100.0 µM 87% | [3]; [18] 90% | [3]; at 100.0 µM 86% | [4]; [18] 94% | [4]; at 50.0 µM 78.7% | [4]; at 100.0 µM 86% | [5]; at 33.0 µM 74% | [5]; at 100.0 µM 85% | [6]; [18] 95% | [7]; at 100.0 µM 72% | [8]; [18] 86% | [9]; at 33.0 µM 84% | [9]; [18] 94% | [9]; at 100.0 µM 87% | [10]; at 33.0 µM 82% | [10]; at 100.0 µM 85% | [11]; at 100.0 µM 87% | [12]; at 33.0 µM 91% | [12]; at 100.0 µM 86% | [13]; [18] 80% | [14]; at 100.0 µM 83%

Cc1nc2ccc(NCCN(C)C)c3c(=O)c4ccccc4n1c23
inactive: [15]; at 1.2 µM 26% | [15]; at 3.7 µM 25% | [15]; at 11.0 µM 37% | [15]; at 33.0 µM 31% | [15]; at 100.0 µM 26% | [2]; at 1.2 µM 26% | [2]; at 3.7 µM 11% | [2]; at 11.0 µM 40% | [2]; at 33.0 µM 55% | [2]; at 100.0 µM 65% | [16]; at 1.2 µM 27% | [16]; at 3.7 µM 31% | [16]; at 11.0 µM 33% | [16]; at 33.0 µM 27% | [16]; at 100.0 µM 38% | [3]; at 1.2 µM 43% | [3]; at 3.7 µM 50% | [3]; [17] 28% | [3]; at 50.0 µM -1.8% | [4]; at 1.2 µM 25% | [4]; at 3.7 µM 30% | [4]; [17] 16% | [4]; at 11.0 µM 41% | [4]; at 33.0 µM 42% | [4]; [18] 25% | [4]; at 50.0 µM 6.95%
active: [3]; at 11.0 µM 75% | [3]; at 33.0 µM 89% | [3]; [18] 79% | [3]; at 100.0 µM 92%
